The source of these data is PubChem BioAssay (Tox21).

Values joined by “and” are separate entries in the source; they are usually repeats but may differ in a detail not shown here. Identical values can stand only once. Inconclusive results are not listed. Some compounds were tested as several samples or in several runs, with calls that do not always agree. Active and inactive are the calls of the source. Unless noted, the call rests on the fitted dose curve; in most records, active means well fitted curve in the direction sought with a large enough effect in the repeat runs; inconclusive means weak or mixed curves; inactive means no such curve, though single readings can be large; an effect the other way counts as inactive or inconclusive.

The nature of test [1]: qHTS RealTime-Glo MT Cell Viability Assay in HEK293 cells - 0 hour (AID 1224880). Further: top concentration of the series differs between compounds; nearly all actives have a fitted effect of over 45% in size. Summed up: (§1)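 Luminescence, which tracks viable cell number through reduction of the prosubstrate to a NanoLuc substrate, was read over continuous 37 C culture. Cells (600/well) were premixed with reagent and rested 5 h before 23 nL of compound in DMSO was pinned.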
Background: Quantitative high-throughput screening tests each substance at several concentrations.

Test [2] is described as follows: A CellTox Green Cytotoxicity Assay to monitor cytotoxicity in HEK293 cells - 32 hour (AID 1224881). Further: nearly all actives have a fitted effect of over 40% in size. The method in brief: (§2)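 Fluorescence from a DNA-binding dye excluded by viable cells was measured repeatedly in the same HEK293 wells (600 cells/well) during continuous compound exposure at 37 C. Each assay gives one read point: 0, 8, 16, 24, 32 or 40 h.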
Test [3] is described as follows: A CellTox Green Cytotoxicity Assay to monitor cytotoxicity in HepG2 cells - 32 hour (AID 1224883). Further: nearly all actives have a fitted effect of over 50% in size. Summed up: (§3)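 Real-time cytotoxicity: fluorescence of a cell-impermeant cyanine dye binding DNA of dead HepG2 cells, measured repeatedly (0–40 h) during compound exposure at 37 C. Cells seeded 600/well with reagent, dosed after 5 h.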
Test [4] in a line: A CellTox Green Cytotoxicity Assay to monitor cytotoxicity in HEK293 cells - 8 hour (AID 1224884). Further: nearly all actives have a fitted effect of over 35% in size. The method in brief: as §2
The nature of test [5]: qHTS RealTime-Glo MT Cell Viability Assay in HepG2 cells - 16 hour (AID 1224885). Further: nearly all actives have a fitted effect of over 50% in size. The method in brief:
(§4)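 HepG2 cells were seeded at 600 cells/well together with NanoLuc luciferase and a cell-permeant prosubstrate, preincubated 5 h at 37 C/5% CO2, then pin-dosed with compounds in DMSO. Nonlytic luminescence from viable cells was read at each time point.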

A short description of test [6]: qHTS RealTime-Glo MT Cell Viability Assay in HEK293 cells - 24 hour (AID 1224886). Further: top concentration of the series differs between compounds; nearly all actives have a fitted effect of over 50% in size. Summed up:
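HEK293 cells were seeded at 600 cells/well together with NanoLuc luciferase and cell-permeant prosubstrate, preincubated 5 h at 37 C/5% CO2, then given compound in DMSO by pintool. Luminescence from viable-cell prosubstrate reduction was read repeatedly over 40 h.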

Test [7] can be described thus: qHTS RealTime-Glo MT Cell Viability Assay in HEK293 cells - 8 hour (AID 1224887). Further: top concentration of the series differs between compounds; nearly all actives have a fitted effect of over 50% in size. Summed up: as §1
Test [8] can be described thus: A CellTox Green Cytotoxicity Assay to monitor cytotoxicity in HEK293 cells - 16 hour (AID 1224888). Further: nearly all actives have a fitted effect of over 35% in size. The method in brief:
as §2

A short description of test [9]: qHTS RealTime-Glo MT Cell Viability Assay in HepG2 cells - 0 hour (AID 1224889). Further: nearly all actives have a fitted effect of over 50% in size. Summed up: as §4
The nature of test [10]: A CellTox Green Cytotoxicity Assay to monitor cytotoxicity in HepG2 cells - 8 hour (AID 1224890). Further: nearly all actives have a fitted effect of over 45% in size. Summed up:
as §3

Test [11] is described as follows: qHTS assay to identify small molecule antagonists of the estrogen receptor alpha (ER-alpha) signaling pathway using the BG1 cell line in the presence of 0.1 nM 17-beta-estradiol - cell viability counter screen (AID 1259241). Further: nearly all actives have a fitted effect of over 40% in size. The method in brief:
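Viability in VM7Luc4E2 cells after 22 hr compound exposure under 0.1 nM 17beta-estradiol stimulation, by CellTiter-Fluor.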

The nature of test [12]: qHTS assay to identify small molecule antagonists of the androgen receptor (AR) signaling pathway using the MDA cell line in the presence of 0.5 nM R1881 - cell viability counter screen (AID 1259242). Further: nearly all actives have a fitted effect of over 45% in size. The method in brief: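 Live-cell protease activity was measured by CellTiter-Fluor fluorescence after 30 min. Before that, MDA-kb2 MMTV-luciferase cells had 16 hr at 37C without CO2, exposed to test compounds and 0.5 nM R1881 final.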

A short description of test [13]: qHTS assay to identify small molecule phospholipidosis (PLD) inducers (AID 1259344; active means well fitted curve in the direction sought with a large enough effect; an effect the other way counts as inactive or inconclusive). The method in brief: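 Read-out is LipidTOX Red fluorescence (ex 595/em 615) imaged in HepG2 cells after 24 h compound exposure at 37 C, with Hoechst nuclear counterstain (ex 352/em 461) allowing per-cell normalisation.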
Test [14] can be described thus: qHTS assay to identify small molecule HDAC inhibitors (AID 1259364). Further: nearly all actives have a fitted effect of over 45% in size. Further: potency means the concentration at half of the fitted maximal effect. The method in brief: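 Luminescence read after 30 min room-temperature HDAC-Glo incubation measures cellular class I/II HDAC activity. Compounds were applied for 2 hr at 37 C to HCT-116 wild-type cells seeded the day before.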
Test [15] is described as follows: qHTS assay to identify small molecule HDAC inhibitors - cell viability counter screen (AID 1259365). Summed up: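 Cytotoxicity was gauged in wild-type HCT-116 cells after a brief 2hr treatment with DMSO-dissolved compounds at 37C and 5% CO2, using CellTiter-Glo luminescence developed for 30min at room temperature.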
Test [16] can be described thus: qHTS assay to identify small molecule agonists of the sonic hedgehog signaling (Shh) pathway - cell viability counter screen (AID 1259366). Further: nearly all actives have a fitted effect of over 50% in size. The method in brief:
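Stable Gli1-Luc NIH/3T3 clone, 2,000 cells/well. Compound exposure 24hr at 37C. Read-out: CellTiter-Fluor fluorescence.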

Test [17] is described as follows: qHTS assay to identify small molecule antagonists of the sonic hedgehog signaling (Shh) pathway - cell viability counter screen (AID 1259367). Further: nearly all actives have a fitted effect of over 55% in size. The method in brief: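 Fluorescence read-out (CellTiter-Fluor, 1 hr at 37C) taken after 23 hr compound treatment of 3T3 Gli1-Luc cells stimulated with conditioned medium. Cells were seeded at 2,000 per well and pre-incubated 4 hr.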

Test [18] has as its target Estrogen receptor (Homo sapiens) (UniProt P03372). The experiment in a line: qHTS assay to identify small molecule antagonists of the estrogen receptor alpha (ER-alpha) signaling pathway using the BG1 cell line in the presence of 0.1 nM 17-beta-estradiol (AID 1259244). Further: nearly all actives have a fitted effect of over 50% in size. The method in brief: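 Luciferase luminescence (ONE-Glo, 30 min at room temperature) was read after 22 hr at 37C exposure to compounds plus 17beta-estradiol at 0.1 nM final. Cells were VM7Luc4E2 with endogenous ER-alpha and an ERE-driven luciferase, pre-cultured 5 days in hormone-depleted medium.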

Chain of Estrogen receptor (Homo sapiens) (P03372 whole entry, looked up): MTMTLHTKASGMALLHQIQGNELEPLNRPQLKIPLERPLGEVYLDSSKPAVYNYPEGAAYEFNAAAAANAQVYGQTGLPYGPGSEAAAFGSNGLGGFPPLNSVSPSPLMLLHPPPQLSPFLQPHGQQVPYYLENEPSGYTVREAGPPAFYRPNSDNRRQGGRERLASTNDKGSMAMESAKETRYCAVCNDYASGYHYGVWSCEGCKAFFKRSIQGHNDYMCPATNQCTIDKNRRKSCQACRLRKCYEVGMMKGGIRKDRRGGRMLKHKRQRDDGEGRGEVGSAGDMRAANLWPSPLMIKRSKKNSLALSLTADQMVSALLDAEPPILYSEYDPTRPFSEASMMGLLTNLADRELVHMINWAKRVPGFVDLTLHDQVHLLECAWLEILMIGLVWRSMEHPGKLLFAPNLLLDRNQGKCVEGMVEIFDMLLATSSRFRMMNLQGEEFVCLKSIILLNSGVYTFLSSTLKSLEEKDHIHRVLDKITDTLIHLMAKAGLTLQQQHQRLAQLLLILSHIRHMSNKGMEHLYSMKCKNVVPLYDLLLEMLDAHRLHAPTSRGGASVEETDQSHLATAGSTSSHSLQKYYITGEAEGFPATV

As for `CN1C(=O)CCS(=O)(=O)C1c1ccc(Cl)cc1` (configuration not stated), the call in [1], in test [5], in test [6], in test [7], in test [9] and in [11] was inactive. The outcome in test [12] and in test [15] was inactive. In addition, the Potency entry in test [2], in test [3], in test [4], in [8], in [10] and in test [13] was “inactive” in each case. Moreover, the Potency result in test [14] and in [16] was “inactive” each time.

`CCOP(=S)(OCC)Oc1ccc([N+](=O)[O-])cc1`: the outcome in test [1], in test [5], in [6], in test [7], in test [9] and in [11] was inactive. The result in test [12] and in test [15] was inactive. The Potency result in [2], in [3], in [4], in [8], in [10] and in test [14] was “inactive” each time. In addition, the Potency result in test [16] and in [17] was “inactive” each time.

Turning to `N#Cc1ccccn1`, the outcome in test [1], in test [5], in [6], in [7], in [9] and in [11] was inactive. Also, the outcome in [12] and in test [15] was inactive. The Potency result in [2], in test [3], in test [4], in [8], in test [10] and in test [18] was “inactive” throughout. In addition, the Potency entry in [14], in test [16] and in test [17] was “inactive” throughout.

In the case of `CNC(=O)O/N=C/C(C)(C)SC`, the compound was called inactive in test [1], in test [5], in test [6], in test [7], in [9] and in test [11]. The outcome in test [12] and in [15] was inactive. For the same compound, the Potency result in test [2], in test [3], in test [4], in test [8], in test [10] and in [18] was “inactive” throughout. In addition, the Potency result in test [14], in test [16] and in test [17] was “inactive” in each case.

As to `Nc1cccc(Cl)c1`, the result in [1], in test [5], in test [6], in [7], in test [9] and in [11] was inactive. Further, the outcome in test [12] and in [15] was inactive. Further, the Potency entry in [2], in [3], in test [8], in test [10], in test [18] and in test [14] was “inactive” in each case. The Potency result in [16] and in test [17] was “inactive” throughout.

As for `O=C(O)CCCc1ccc(N(CCCl)CCCl)cc1`, the result in test [1], in test [5], in [6], in test [7], in [9] and in test [11] was inactive. For the same compound, the result in [12] and in test [15] was inactive. For the same compound, the Potency entry in test [2], in [3], in [8], in test [10], in test [18] and in test [13] was “inactive” each time. Besides, the Potency entry in [14], in test [16] and in test [17] was “inactive” each time.

As to `Cc1ccc(N=C=O)cc1N=C=O`, the call in [1], in test [5], in test [6], in test [7], in [9] and in test [11] was inactive. Further, the outcome in [12] and in test [15] was inactive. Besides, the Potency entry in test [2], in test [3], in [8], in test [10], in test [14] and in [16] was “inactive” throughout. In test [17], the Potency result is “inactive”.

Take `COP(=S)(OC)Oc1ccc(SC)c(C)c1`: the compound was called inactive in [1], in test [5], in test [6], in test [7], in test [9] and in test [11]. Besides, the outcome in test [12] and in test [15] was inactive. Also, the Potency entry in test [2], in test [3], in test [8], in test [10], in test [18] and in test [13] was “inactive” in each case. The Potency entry in test [14], in test [16] and in test [17] was “inactive” throughout.

Regarding `CC(=O)/C=C/c1ccccc1`, the compound was classed as inactive in [1], in [5], in test [6], in test [7], in test [9] and in test [11]. Also, the outcome in test [12] and in [15] was inactive. Also, the Potency entry in test [2], in test [3], in test [8], in [10], in [14] and in test [16] was “inactive” in each case.

On to `CNc1cnn(-c2cccc(C(F)(F)F)c2)c(=O)c1Cl`, for which the result in [1], in test [5], in [6], in test [7], in test [9] and in test [11] was inactive. The result in test [12] and in test [15] was inactive. For the same compound, the Potency entry in test [2], in test [3], in test [8], in test [10] and in test [16] was “inactive” each time. Besides, in test [14], the Potency entry was “inactive and 30.6 µM (active)”.

As to `O=C(O)c1cc(Oc2ccc(C(F)(F)F)cc2Cl)ccc1[N+](=O)[O-]`, the compound was called inactive in [1], in test [5], in test [6], in test [7], in test [9] and in [11]. Further, the result in test [12] and in test [15] was inactive. In addition, the Potency entry in [2], in [3], in test [8], in [10], in test [13] and in test [14] was “inactive” throughout. The Potency entry in test [16] and in test [17] was “inactive” throughout.

Take `CSc1nnc(C(C)(C)C)c(=O)n1N`: the compound was called inactive in test [1], in [5], in test [6], in test [7], in [9] and in test [11]. For the same compound, the outcome in test [12] and in test [15] was inactive. Moreover, the Potency entry in test [2], in test [3], in test [8], in test [10], in test [14] and in test [16] was “inactive” each time.

As to `CN(C)C(=O)Cl`, the call in test [1], in test [5], in test [6], in test [7], in test [9] and in test [11] was inactive. For the same compound, the result in test [12] and in test [15] was inactive. Moreover, the Potency entry in test [2], in test [3], in [8], in test [10], in test [18] and in test [14] was “inactive” each time. Also, the Potency entry in test [16] was “inactive”.

On to `CNC(=O)O/N=C/C(C)(C)S(C)=O` (configuration not stated), for which the outcome in test [1], in test [5], in [6], in test [7], in [9] and in [11] was inactive. The result in [12] and in [15] was inactive. The Potency entry in test [2], in test [3], in [8], in test [10], in [18] and in [14] was “inactive” throughout. Moreover, in test [16], the Potency result is “inactive”.

For `O=C/C=C/c1ccccc1`, the compound was called inactive in [1], in test [5], in test [6], in test [7], in [9] and in test [11]. In addition, the result in test [12] and in [15] was inactive. Moreover, the Potency result in test [2], in test [3], in test [8], in test [10], in test [18] and in test [13] was “inactive” in each case. In addition, the Potency result in [14], in test [16] and in test [17] was “inactive” throughout.

Turning to `CCOP(=S)(OCC)Oc1cc(C)nc(C(C)C)n1`, the call in test [1], in [5], in [6], in test [7], in test [9] and in test [11] was inactive. Moreover, the result in test [12] and in test [15] was inactive. Moreover, the Potency entry in test [2], in [3], in test [4], in test [8], in [10] and in [13] was “inactive” throughout. The Potency entry in [14] and in test [16] was “inactive” in each case.
